High-throughput results as filed in PubChem BioAssay.
Only some compounds are listed: those with a hit (about 2% of all), similar ones and a draw of the others.
NPSR antagonist = blocks cAMP signaling of the human neuropeptide S receptor. Potency, µM (doses to about 38.3 µM), inactives show at the highest dose activity change, negative = inhibition, hits mostly inhibitors. Q6W5P4. 1% of 220,000 active. AID 1461. CHO-NPSR cells, cAMP TR-FRET, antagonist mode; further: potency means the concentration at half of the fitted maximal effect; on the % scale 0 is the no-effect control and ±100 the full control effect; nearly all actives have a fitted effect of over 50% in size
IL2 activator = activators of IL-2; IL-2 activation reporter assay, cell-based qHTS; stimulated with anti-CD3/CD4/CD28 beads; in transgenic mouse T cells; activation, % (series mostly up to about 46 µM); 0.065% of 360,000 active; AID 652025; in the data active means activation above about 50%; inconclusive means mostly about 30% to 49%; further: 0% is about no effect
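Unstimulated transgenic mouse T cells preincubated 60 min with compound, then stimulated with anti-CD3/anti-CD4-coated beads plus anti-CD28 for 18 h at 37 degrees C. IL-2 response read as EGFP and DsRed fluorescence by plate cytometry.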
PKM2 activator = PKM2 (human) enzyme activation; P14618; purified PKM2, Kinase-Glo ATP luminescence, activation; response scale: 0% is enzyme alone, no compound; Potency, µM (series often up to 57.5 µM), without a hit: at the top dose activation, usual class: activators; 0.34% of 260,000 active; AID 1631; further: potency means the concentration at half of the fitted maximal effect; on the % scale 0 is the no-effect control and ±100 the full control effect; nearly all actives have a fitted effect of over 55% in size
Target sequence (P14618 whole entry, looked up): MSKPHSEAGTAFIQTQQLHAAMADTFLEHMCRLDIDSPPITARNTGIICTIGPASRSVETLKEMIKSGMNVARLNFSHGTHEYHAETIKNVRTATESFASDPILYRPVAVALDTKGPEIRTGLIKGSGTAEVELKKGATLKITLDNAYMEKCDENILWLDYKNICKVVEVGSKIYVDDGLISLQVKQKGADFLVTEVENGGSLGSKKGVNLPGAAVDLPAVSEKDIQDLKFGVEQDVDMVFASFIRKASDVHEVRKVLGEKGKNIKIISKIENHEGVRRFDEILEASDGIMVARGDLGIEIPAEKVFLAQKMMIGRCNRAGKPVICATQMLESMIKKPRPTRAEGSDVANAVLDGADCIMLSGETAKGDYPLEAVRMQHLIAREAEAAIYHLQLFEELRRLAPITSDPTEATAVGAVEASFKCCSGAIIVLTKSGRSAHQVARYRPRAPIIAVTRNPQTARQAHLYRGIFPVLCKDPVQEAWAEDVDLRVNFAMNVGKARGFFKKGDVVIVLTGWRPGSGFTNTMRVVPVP
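Purified hPK-M2 (>95% pure) converted ADP (0.1 mM final) to ATP with 0.5 mM PEP in 50 mM imidazole pH7.2, KCl, MgCl2, Tween 20, BSA; 1 h at room temperature. ATP detected by Kinase-Glo luminescence.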
ClpP mod = qHTS Assay for Activators of ClpP; ATP-dependent Clp protease proteolytic subunit (Bacillus subtilis (strain 168)), P80244; purified B. subtilis ClpP, FRET peptide cleavage, 20 min; Potency, µM (series often up to 57.5 µM), for inactives: at the top dose activity change, negative = active; 1.9% of 340,000 active; AID 651965, 2013; active means well fitted falling curve with a large enough effect; inconclusive means small, poorly fitted or top-dose-only effect; inactive means no such curve, though single readings can be large or run the other way; further: potency means the concentration at half of the fitted maximal effect; the source files actives as falling curves though it sought activators and does not explain the sign; nearly all actives have a fitted effect of over 65% in size
Target sequence (P80244 whole entry, looked up): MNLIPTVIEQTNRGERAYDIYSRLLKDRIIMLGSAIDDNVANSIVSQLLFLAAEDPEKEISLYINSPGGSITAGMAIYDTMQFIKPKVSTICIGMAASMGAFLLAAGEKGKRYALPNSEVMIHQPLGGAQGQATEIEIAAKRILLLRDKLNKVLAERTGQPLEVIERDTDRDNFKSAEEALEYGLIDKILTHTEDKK
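ClpP 10 microg/mL final, pH 8 Tris/KCl buffer with BSA, glycerol, Tween-20; compound pinned in; FRET-FV substrate; RT 20 min; Ex320/Em430; ΔFRET vs ADEP 5.8 microM, DMSO, no enzyme.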
Starred values were filed as active, the others as inactive; ? = inconclusive; / = not tested or not shown; [ ] = another dose, or the depositor's remark. Unless noted, the call rests on the fitted dose curve; in most records, active means well fitted curve in the direction sought with a large enough effect; inconclusive means small, poorly fitted or top-dose-only effect, or another doubt; inactive means no such curve, though single readings can be large; an effect the other way counts as inactive or inconclusive.

SMILES	NPSR antagonist	IL2 activator	PKM2 activator	ClpP mod
CCCn1c(=NC(=O)c2ccco2)c(C(=O)OCC)cc2c(=O)n3ccccc3nc21	?	-1.8	-4.8%	17.8µM*
O=C(NCCO)c1cccc(-c2cnc3c(Nc4cccc(OC(F)(F)C(F)F)c4)nccn23)c1	/	-0.3	/	-16.4%
COc1cccc(N(C(=O)Cn2nnc(-c3ccc(F)cc3)n2)C(C(=O)NCC2CCCO2)c2ccc(Cl)cc2)c1 (stereo not drawn)	-2.5%	-0.6	0.9%	1.5%
COc1cc(OC)cc(C2=Cc3ccc(OC)cc3C(CC(C)=O)N2c2ccc(C#CC3(O)CCCCC3)cc2)c1 (stereo not drawn)	/	0.6	/	4.3%
COc1ccccc1NC(=O)C(C)OC(=O)C1CCN(S(=O)(=O)c2ccc(C)c(C)c2)CC1 (stereo not drawn)	/	-0.3	/	-3.5%
COCCn1c(=NC(=O)CCS(=O)(=O)c2ccccc2)sc2ccccc21	/	-5.0	/	0.1%
CCCOc1ccc(CNC(=O)c2cc3oc4ccccc4c3n2C)cc1	/	/	/	4.2%
CC(=O)N(C(C)=O)c1nc(-c2ccccc2)cn1/N=C/c1ccccc1	-27.8%	-0.9	0.1%	31.6µM*
N#Cc1c(N2CCCC(O)C2)nc(N)c2c(N)nc3c(c12)CC(=O)N3C12CC3CC(CC(C3)C1)C2 (stereo not drawn)	?	-0.7	3.6%	28.2%
CCOC(=O)c1cnc(Nc2nc3ccccc3o2)nc1CSC(=S)N(CC)CC	0.501µM*	-0.8	-12.8%	0.7%
CCCCOn1c(C)c(C(=O)OCC)c2c3no[n+]([O-])c3ccc21	-7.6%[46.1 µM]	0.4	-23.5%	0.3%
COc1ccccc1NS(=O)(=O)c1cc(NC(=O)Nc2ccccc2)ccc1N1CCCCC1	-11.1%	0.4	-0.1%	25.1µM*
CC1(C)Cc2c(c(N3CCOCC3)nc3sc(C#N)c(N)c23)CS1	-8.2%[46.1 µM]	-0.7	-1.1%	28.2µM*
CN1CCN(S(=O)(=O)c2ccc(NC(=S)NC(=O)C3CCCC3)cc2)CC1	14.6%	-0.6	3.0%	/
COc1cc(C=O)ccc1OCc1cccc(Br)c1	16.2%	0.5	10.0%	25.1µM*
Cn1c2ccccc2c2ncn(CCN3CCOCC3)c(=O)c21	-0.5%[46.1 µM]	0.1	-6.3%	31.6µM*
COc1ccc(CN(C(=O)c2ccco2)C2CCS(=O)(=O)C2)cc1 (stereo not drawn)	/	-3.4	0.6%	28.2µM*
Cc1cc(C)c(C#N)c(=N)o1	12.5%[46.1 µM]	-0.2	-10.6%	2.82µM*
CCCn1cc(S(=O)(=O)c2ccccc2)c(=O)c2cc(F)c(N3CCCCCC3)cc21	/	/	/	28.2µM*
COC(=O)C(CC(C)C)Oc1ccc2c(C)cc(=O)oc2c1 (stereo not drawn)	?	-2.2	-2.2%	15.8µM*
CCOc1ccc(C(=O)NCCc2sc(-c3ccc(F)cc3)nc2C)cc1	/	/	/	25.1µM*
O=C(c1cc(COc2ccc(F)cc2Cl)on1)N1C[C@H]2CC[C@H]1C2	/	-1.1	-3.6%	28.2µM*
O=C(O)c1cnn(-c2ccccc2)c1C(F)(F)F	17.9%	0.1	3.9%	/
Cc1cnc(NC(=O)c2cc(S(=O)(=O)N(C)C)ccc2N2CCCC2)s1	/	-0.4	/	/
COc1cc(Cl)ccc1OCc1cc(C(=O)N[C@H]2CCCCNC2=O)no1	/	-0.3	/	0.2%
SMILES	NPSR antagonist	IL2 activator	PKM2 activator	ClpP mod
COc1ccc(Cl)cc1NC(=O)CSc1cc(C)[nH]c(=O)n1	/	/	/	-1.1%
CC(C)Cn1c(N)c(C(=O)NCCN2CCOCC2)c2nc3ccccc3nc21	?	0.1	15.7%	28.2µM*
CCCNC(=O)CN1C(=O)c2c(c3ccccc3n2C)C1c1ccc(OC)cc1 (stereo not drawn)	/	/	/	28.2µM*
CCn1cc(C(=O)NCC2CCCO2)c(=O)c2cc(S(=O)(=O)N3CCCCCC3)ccc21 (stereo not drawn)	3.16µM*	-0.5	-0.1%	-0.1%
CCN(CC)c1ccc2cc(C(=O)NNC(=O)c3ccc(S(=O)(=O)N4CCCCC4)cc3)c(=O)oc2c1	-10.5%[46.1 µM]	58.6*	-15.2%	-3.0%
CN(c1cccc(NC(=O)c2ccccc2N(Cc2ccccc2)S(C)(=O)=O)c1)S(C)(=O)=O	/	0.6	1.9%	0.1%
C[C@@H](NC(=O)[C@@H]1CCCN1C(=O)[C@@H]1CCCN1C(=O)c1cccc2ccccc12)c1ccccc1	/	-1.1	/	-1.4%
Cc1ccc(N=c2oc3cc(O)ccc3cc2C(N)=O)cc1	-20.5%[46.1 µM]	0.4	?	25.1µM*
CCSc1n[nH]c2nc3c(c(=O)n12)C1(CCCC1)Cc1ccccc1-3	-11.1%[46.1 µM]	0.9	0.7%	14.1µM*
COC(=O)c1cc2c(ccn2-c2ccc(F)cc2)n1CC(C)C	-20.0%[46.1 µM]	-1.4	9.4%	28.2µM*
COc1ccc(CCNc2cc(C)nc3c(-c4ccccc4)cnn23)cc1OC	-41.5%	-0.5	5.2%	28.2µM*
Cc1csc(NC(=O)c2ccccc2O)n1	-15.2%[46.1 µM]	0.0	-21.4%	28.2µM*
O=C(CN1CCN(c2ccc(O)cc2)CC1)Nc1cc([N+](=O)[O-])ccc1Cl	-9.0%	0.0	-1.9%	15.8µM*
N#Cc1c(Sc2ncc(C(F)(F)F)cc2Cl)nsc1C/C=N\OCc1c(F)cccc1Cl	10µM*	-0.1	0.4%	-0.8%
Cc1cc2cc(C#N)c(NCCNC(=S)NCCCN3CCOCC3)nc2cc1C	10.6%	-4.3	-1.7%	/
Cc1ccccc1Nc1nn2c(=O)c3ccc(C(=O)NCc4cccs4)cc3nc2s1	/	/	/	3.9%
COc1ccc2cc3cc(C(=O)NCc4ccccc4OC)oc3nc2c1	/	/	/	3.6%
Cc1[nH]c(=O)c(C#N)c(C)c1CCC(=O)N(C)CC(=O)Nc1ccc(Cl)c(Cl)c1	/	0.7	/	/
CCOC(=O)c1cc2c(=O)n3ccccc3nc2n(CC2CCCO2)c1=NC(=O)c1ccccc1C (stereo not drawn)	/	/	/	4.2%
N/C(=N\OC(=O)c1ccc(=O)n(Cc2ccccc2)c1)c1ccccn1	3.3%	-0.4	-2.5%	28.2µM*
COc1ccc(Cc2ccc(OC)c(N)c2)cc1N	-14.5%[46.1 µM]	-0.8	-7.0%	-1.5%
O=C1CC(Sc2nnc(-c3ccccc3O)o2)C(=O)N1c1ccccc1 (stereo not drawn)	?	-2.3	11.2%	46.5%
COc1nc(-c2ccccc2)ccc1-c1noc(-c2cccnc2)n1	6.7%[46.1 µM]	3.2	-7.2%	-20.9%
CN1CCCCc2c1nc1ccccc1c2N (tested in a mixture with another compound)	14.6%[46.1 µM]	-1.1	-10.1%	-15.4%
CCOc1cc(C(=S)N2CCOCC2)ccc1OC(=O)/C=C/c1ccc(OC)c(OC)c1	8.4%	0.4	-0.6%	25.1µM*
SMILES	NPSR antagonist	IL2 activator	PKM2 activator	ClpP mod
COc1cccc(CN2CCN(c3ccc(F)cc3)C2=O)c1	27.0%	-2.6	28.2µM*	/
O=C(Nc1nccs1)c1ccccc1N=Cc1ccccc1	?	1.1	5.3%	28.2µM*
C=CCSc1ncc(C#N)c(N)n1	-4.9%	1.5	1.0%	0.3%
CC1=C(C(=O)Nc2ccccc2)C(c2ccc3c(c2)OCO3)C2=C(CCCC2=O)N1 (stereo not drawn)	19.8%[46.1 µM]	0.6	-7.3%	-26.4%
COc1ccc(-c2ccccc2)cc1NCc1ccc(OC)c(OC)c1	-2.9%	-0.4	1.3%	28.2µM*
COc1ccccc1C1CC(c2cccs2)=NN1C(=O)CCC(=O)O (stereo not drawn)	/	-2.1	-0.4%	/
CN(Cc1ccon1)Cc1cn[nH]c1-c1ccc(-c2ccccc2)cc1	-6.8%	-0.9	2.8%	/
NNC(=O)c1cc2c(ccc3ccccc32)o1	8.2%	-0.3	8.8%	/
